Reference: PubChem BioAssay (NCI)
This is part of a sample that, as a whole, favours compounds with a hit. Of some 83,000 tested, about 20% had one in any assay.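 Growth was measured after 48 h exposure to one concentration of compound in 96-well plates. Values under 10 count as active.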 Activity calls are given as the source filed them.

system: MDA-MB-468 breast; assay: NCI-60 one-dose screen, 48 h (100 = growth as untreated, 0 = no growth, -100 = all killed); conditions: 10 µM unless noted

Row | Structure (SMILES) | growth
1 | S=C1CC(=S)NC(=S)N1 | 95.8% (inactive)
2 | CC(C)=CCC[C@](C)(O)[C@H]1CC[C@]2(C)[C@@H]1CC[C@@H]1[C@@]3(C)CC/C(=N/O)C(C)(C)[C@@H]3CC[C@]12C | -26.3% [100 µM] (active)
3 | O=C(c1nc2ccccc2[nH]1)C1C(c2ccc(F)cc2)C2CC3CCCCC3N2[C@@]12C(=O)Nc1ccc(Cl)cc12 (stereo not given in full) | 41.6% (inactive)
4 | O=c1c2ccccc2oc2ccc(OCCCCCCN3CCCCCC3)cc12 | 20.2% (inactive)
5 | O=C(O)COc1ccc(Cl)cc1C1CCCCC1 | 97.6% (inactive)
6 | Cc1cccc2c1NC(=O)[C@@]21[C@H](C(=O)c2ccccc2)[C@]2(C(=O)Nc3ccccc32)[C@H]2CCCN21 | 22.2% [100 µM] (inactive)
7 | O=C(Nc1ccc2[nH]ncc2c1)c1csc(Nc2ccccc2)n1 | 14.4% (inactive)
8 | COc1cc([C@@H]2c3cc4c(cc3C(Br)[C@H]3COC(=O)[C@H]23)OCO4)cc(OC)c1OC (stereo not given in full) | -49.3% (active)
9 | CCOC(=O)c1c(C)nc2c(c1N)CC(=O)N2Cc1cc(OC)c(OC)c(OC)c1 | -4.22% (active)
10 | CN1CCC(CNc2cc(C3(C(=O)Nc4cc(C(=O)Nc5ccc(Cl)c(C(F)(F)F)c5)ccc4F)CC3)ncn2)CC1 | -7.58% (active)
11 | O=c1c2cc(F)ccc2sc2c(Nc3ccncc3)nc3ccccc3c12 | 27.8% (inactive)
12 | COC(=O)c1cc(=O)nc(N/N=C/c2ccco2)s1 | 61.7% (inactive)
13 | Cc1ccc(Sc2oc(-c3ccc(C)cc3)nc2[P+](c2ccccc2)(c2ccccc2)c2ccccc2)cc1 | -36.5% (active)
14 | CCO/C=C1\SC(=S)N(c2cccc(O)c2)C1=O | 87.6% (inactive)
15 | COc1cc(C2NC(c3ccc(Cl)cc3)C(C)C(=NC(=O)c3cnccn3)C2C)cc(OC)c1OC (stereo not given) | 91.6% (inactive)
16 | CCCc1cccc(CCC)c1O | 118% (inactive)
17 | CCN(CC)c1ccc(N=C2C=CC(=O)C=C2NC(C)=O)cc1 | 98.7% (inactive)
18 | O=c1c2cc(Br)cc(Br)c2nc(-c2ccc(Cl)cc2)n1/N=C\c1ccccc1F | 79.1% (inactive)
19 | N=C(N)c1ccc(-c2ccc(-c3cccs3)s2)s1 | -90.3% (active)
20 | CC(=O)[C@H]1CC[C@]2(C)[C@@H]1CC[C@@H]1[C@@]3(C)CC(CCC#N)(CCC#N)C(=O)C(C)(C)[C@@H]3CC[C@]12C | 99.7% (inactive)

Row | Structure (SMILES) | growth
21 | COc1cccc(Cn2c(-c3nonc3NC(C)=O)nc3ccccc32)c1 | -7.42% (active)
22 | Oc1ccc(O)cc1 | 96.7% (inactive)
23 | CC(C)(C)c1cc(-c2nc3ccc(N4CCN(CCO)CC4)cc3[nH]2)cc(C(C)(C)C)c1O | 52.7% (inactive)
24 | COC1CC(N)C2OC(c3ccccc3)OCC2O1 (stereo not given) | 109% (inactive)
25 | O=C(NNC(=O)c1ccncc1)Nc1ccc([N+](=O)[O-])cc1 | 106% (inactive)
26 | O=C(O)c1ccccc1.[Ag] | 90.4% (inactive)
27 | C#C[C@]1(O)CC[C@H]2[C@@H]3CC[C@H]4CC(F)(F)CC[C@]4(C)[C@H]3CC[C@@]21C | 88.2% (inactive)
28 | CC(C)(N)CO[C@H]1C[C@H]2CC[C@@]1(C)C2(C)C | 84% (inactive)
29 | O=C(Nc1ccc(Nc2ccncc2)cc1)c1ccc(C(=O)Nc2ccc(Nc3ccncc3)cc2)cc1 | 2.69% (active)
30 | C/C(=N/N=C(N)N)c1ccc(N)cc1 | 75.5% (inactive)
31 | COc1cc(/C=C/C(=O)c2ccc(Nc3ncnc4ccccc34)cc2)cc(OC)c1 | 28.8% (inactive)
32 | Cc1c(NCC(=O)Nc2nc3ccccc3[nH]2)c(=O)n(-c2ccccc2)n1C | 106% (inactive)
33 | COc1cc(/C(C)=C(\c2ccc(Cl)cc2)c2ccc(OCCN3CCCC3)cc2)ccc1F | 57.3% (inactive)
34 | Cc1ccc(Cc2cnc(NC(=O)CN3C(=O)/C(=C\c4ccccc4)SC3=S)s2)cc1 | 105% (inactive)
35 | COc1cc(/C=C2\CN(C(=O)OC(C)(C)C)C/C(=C\c3ccc(O)c(OC)c3)C2=O)ccc1O | 99.9% (inactive)
36 | CCCCCOc1ccc(C(=O)/C(Br)=C/C(=O)O)cc1 | 89.2% (inactive)
37 | CCN(C(=O)Nc1cccc2ccccc12)c1ccccc1 | 99.7% (inactive)
38 | CCOC(=O)c1cc(C(=O)c2cc(OC)c(OC)c(OC)c2)n2nc(C)ccc12 | 37.4% (inactive)
39 | O=C(Nc1ccccc1O)c1ccc(-c2ccc(Cl)cc2Cl)o1 | 80.8% (inactive)
40 | COc1ccc(/C=N\Nc2nc(SCCC(C)C)nc(-c3ccc(OC)cc3)c2C#N)cc1 | 35.9% (inactive)
